In the library only some 5.7% were active in any assay of this set; here they are far more common.
HT1080 IDH1KD tx: toxicity to HT-1080 IDH1 knockdown cells (counter line) | HT-1080 IDH1 knockdown viability, ATP luminescence, 48 h | hit rate 2% among 360,000 | Potency, µM (series often up to 46.1 µM), inactives show at the highest dose activity, negative = toxicity, usual class: cytotoxic;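 further: 0% = DMSO wells and -100% = cell-free medium wells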
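Cytotoxicity counter-line: IDH1KD HT-1080, 48 h, CellTiter-Glo. Curves classed by r2, magnitude and activity.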
HT1080-NT tox: kills 2HG-producing HT-1080-NT fibrosarcoma cells; HT-1080-NT fibrosarcoma viability, CellTiter-Glo ATP luminescence, 48 h; Potency, µM (titrated, usually from 46.1 µM), inactives show top-dose activity, negative = less viability, actives largely listed as cytotoxic; hit rate 1.6% among 360,000; AID 686970;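 further: NT is the 2HG producing partner of a matched IDH1 knockdown line; 0% = DMSO-treated cells and -100% = media-only wells without cells; nearly all actives have a fitted effect of over 55% in size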
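Viability by CellTiter-Glo luminescence after 48 h compound exposure at 37C of HT-1080-NT cells (750/well, RPMI, 5% FBS). % activity scaled between DMSO wells and medium-only wells, then curve-fitted and categorized by curve class.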
KB-V1 cytotox: KB-V1 MDR subline cytotoxicity | Potency, µM (series often up to 46.1 µM), hits mostly cytotoxic | hit rate 3.4% among 400,000 | AID 1347076 | KB-V1 MDR cells viability, CellTiter-Glo, 72 h; further: nearly all actives have a fitted effect of over 60% in size
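qHTS viability screen in drug-selected KB-V1 MDR cells: 72 h compound treatment at 37 degrees C, ATP luminescence end point.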
KB-3-1 cytotox: kills parental KB-3-1 adenocarcinoma cells; KB-3-1 viability, CellTiter-Glo ATP luminescence, 72 h; Potency, µM (doses to about 46.1 µM), most hits filed as cytotoxic; hit rate 1.4% among 400,000; AID 1347075; further: nearly all actives have a fitted effect of over 60% in size
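Multi-concentration cytotoxicity screen in KB-3-1 cells grown in DMEM lacking phenol red with 10% FBS. After 72 h at 37 °C with compound, ATP-dependent luminescence was recorded.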
* = called active by the depositor; i = inactive; u = inconclusive; x = no result shown. The call rests on the fitted dose curve; in most records, active means well fitted curve in the direction sought with a large enough effect; inconclusive means small, poorly fitted or top-dose-only effect, or another doubt; inactive means no such curve, though single readings can be large; an effect the other way counts as inactive or inconclusive. Unless noted, on the % scale 0 is the no-effect control and ±100 the full control effect; potency means the concentration at half of the fitted maximal effect.

SMILES | HT1080 IDH1KD tx | HT1080-NT tox | KB-V1 cytotox | KB-3-1 cytotox
Cc1ccc(C)c(OCCn2c(-c3ccc(Cl)cc3)nc3ccccc3c2=O)c1C | x | x | u | i
COCCCn1c(SCc2ccccc2)nc2cc(OC)c(OC)cc2c1=N | -28.7% | -29.2% | u | u
NCC1CCN(c2nc3ccccc3c3c2CCCC3)CC1 | u | -27.4% | 14.6µM* | 23.1µM*
CCOc1ccc(-n2c(=O)c3c4c(sc3n(CC(=O)NC(C)CC)c2=O)CCCC4)cc1 (stereo unspecified) | x | x | u | i
N#Cc1c[nH]n2c(NC3CCCCC3)c(-c3ccccc3F)nc12 | x | x | i | i
CCn1c(SCc2nc3ccccc3[nH]2)nnc1-c1ccc(OC)cc1 | -4.8% | -4.1% | 10.3µM* | i
CCCCn1nnc(NC(=S)NC(=O)c2ccc(-c3cccc(Cl)c3Cl)o2)n1 | 1.5% | -2.9% | 14.6µM* | u
CS(=O)(=O)N(CC(=O)Nc1ccc(C(N)=O)cc1)C1CCCCC1 | 0.8% | -5.4% | i | i
Cc1ccc(CCNS(=O)(=O)c2c(C)nc3sc(C)c(C)n3c2=O)cc1 | x | x | i | i
ClC1=C(Cl)C(Cl)=C(Cl)C1=C/C=C/c1ccccc1 | -16.1% | -8.6% | 4.11µM* | 4.61µM*
Cn1cc(/C=N/n2cnc3sc4c(c3c2=O)CCCC4)c2ccccc21 | -1.1% | 1.5% | 20.6µM* | u
O=C(CCN1CCCCC1)c1ccc2c(c1)OCCO2 | 5.62µM* | u | i | i
CCCCNC1=CC(=O)C(NCCCC)=CC1=O | -17.2% | -22.2% | i | i
Cn1c(Cc2ccccc2)nnc1SCc1cc(=O)n2ccsc2n1 | 13.7% | 16.7% | i | i
O=C(NNC1=C(C(=O)C(F)(F)F)CCC1)c1ccccc1Cl | u | 14.6µM* | u | u
CCN1CCc2c(OCc3ccccc3)cccc2C1=O | 11.6% | 12.6% | u | i
Cc1nnc(SCCn2c(N3CCCC(C)C3)nc3c2c(=O)n(C)c(=O)n3C)s1 (stereo unspecified) | 5.9% | 7.4% | i | i
COc1cc2nc(NCc3ccccc3)n3nc(-c4ccccc4)nc3c2cc1OC | x | x | i | i
COc1cccc(/C=N/NC(=O)c2[nH]nc3c2CCc2ccccc2-3)c1 | 2.06µM* | 3.66µM* | u | 10.3µM*
Cc1ccc(NC(=O)c2ccccc2OCc2c(C)noc2C)cc1S(=O)(=O)N(C)C | -0.7% | 1.9% | 2.31µM* | i
O=C(CC1C(=O)OCCN1Cc1ccccc1)Nc1cccc(Cl)c1 (stereo unspecified) | x | x | i | i
Cc1ccccc1OCc1nnc(SCC(=O)Nc2ccc3c(c2)OCO3)n1C | 6.8% | u | i | i
CC(=O)N1c2ccccc2C(=O)C1N1CCN(c2cc(Cl)ccc2C)CC1 (stereo unspecified) | x | x | i | i
OC1C(Br)=Cc2ccccc21 (stereo unspecified) | x | x | i | i
Cc1ccc(N(NC(=O)C(O)(c2ccccc2)c2ccccc2)C(=O)CCl)cc1 | 5.8µM* | 5.17µM* | u | u
SMILES | HT1080 IDH1KD tx | HT1080-NT tox | KB-V1 cytotox | KB-3-1 cytotox
CN(C)CCNS(=O)(=O)c1ccc(N2CCN(c3ccc(F)cc3)CC2)c([N+](=O)[O-])c1 | 18.4µM* | u | u | u
COc1ccc2c(=O)c3c(=O)n(Cc4ccco4)c(-c4ccccc4)nc3oc2c1 | 4.4% | 1.3% | 4.61µM* | i
CCN(CC)C(=O)Cn1c(=O)n(CCCCCC(=O)NCc2ccc(C)cc2)c(=O)c2sccc21 | x | x | i | i
CC(C)CCSc1nc(N)c(C#N)cc1C#N | -28.6% | -20.6% | 20.6µM* | i
CCCCNC(=O)C1=CC(c2ccc3c(c2)OCO3)=NS(=O)(=O)N1C | x | x | i | i
O=C(CCC1N=C2c3ccccc3N=C(SCc3ccccc3Cl)N2C1=O)NCCc1ccccc1 (stereo unspecified) | x | x | i | i
CCn1c(C(=O)N2CCCC(C(=O)N3CCN(c4cc(C)ccc4C)CC3)C2)cc2sccc21 (stereo unspecified) | x | x | i | u
Oc1ccc(C[C@H]2CNC(=S)N2CC2CCCN2C[C@H](Cc2ccc(O)cc2)N2C[C@H](Cc3ccccc3)N(CCc3ccccc3)C2=S)cc1 (stereo partly specified) | -3.0% | -6.3% | i | 23.1µM*
Clc1ccc(-c2nnc(Sc3nc4ccccc4o3)c3ccccc23)cc1 | 11.2µM* | 11.2µM* | i | u
CCOC(=O)C(C)C(C)=O (stereo unspecified) | 58µM* | u | u | u
COc1cccc(C2CC(=O)N(c3ccc(F)cc3)C3=C2C(=O)OC3)c1OC (stereo unspecified) | x | x | i | i
O=C(Nc1cc(Cl)ccc1Cl)N1CCN(C(=O)Nc2cc(Cl)ccc2Cl)CC1 | 1.9% | 0.6% | 14.6µM* | i
COc1ccc(N2CCN(C(=O)CC34CC5CC(CC(C5)C3)C4)CC2)c([N+](=O)[O-])c1 | 9.3% | 10.2% | 18.4µM* | u
COc1ccc(NC(=O)C2CCN(Cc3cnn(-c4ccccc4)c3-n3cccc3)CC2)cc1OC | -14.7% | -16.0% | u | i
COc1ccccc1CCn1cnc(Cc2ccccc2)c1C(C)C | u | u | 13µM* | u
CCOC(=O)CC(NC(=O)c1cc2c(=O)n3cccc(C)c3nc2s1)c1ccc(OCC)c(OC)c1 (stereo unspecified) | x | x | i | i
O=C(c1cccs1)N1CCN(C(=O)c2cccs2)C1=S | 20.6µM* | u | 2.91µM* | 14.6µM*
Cc1cc(C)c2c(n1)nn1c(C)c(CCC(=O)NCc3ccccc3Cl)c(C)nc21 | x | x | i | i
Cc1cccc(C)c1OCC(O)CNS(=O)(=O)c1ccccc1C(=O)N1CCCCC1 (stereo unspecified) | -2.1% | -5.2% | 4.61µM* | i
C[C@H]1CN([C@@H](C)CO)C(=O)Cc2cc(NC(=O)CCC(F)(F)F)ccc2O[C@H]1CN(C)S(=O)(=O)c1ccc(F)cc1 | u | 11.6µM* | i | 5.17µM*
O=C(COc1ccc([N+](=O)[O-])cc1)NNC(=O)Nc1ccccc1F | 3.66µM* | 4.11µM* | i | i
S=C(Nc1ccccc1)N1CCCCCC1 | 4.7% | 20.8% | i | i
O=C(CN1CCN(c2ncc(C(F)(F)F)cc2Cl)CC1)NCCNc1ncc(C(F)(F)F)cc1Cl | 18.4µM* | u | u | i
